SSB-PriA inh: K. pneumoniae PriA-SSBct interaction inhibition; AlphaScreen SSBct-PriA binding, biotinylated peptide; inhibition, % at 33 µM; 430,000 compounds, 0.6% hits; in the data active means inhibition mostly above about 37%, no sharp cut-off; inactive means mostly below about 20%;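 further: plate controls were negative control peptide for no effect and reference peptide for full effect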
PrPC surface inh: cell surface PrPC inhibition, primary TR-FRET screen; P04156; TR-FRET read-out; inhibition, % at 13.8 µM; 370,000 compounds, 0.43% hits; AID 720596; in the data active means inhibition above about 24%; further: 0% = median of the test wells and 100% = reference compound wells
PrP 5UTR inh: suppresses PrP 5' UTR mRNA reporter expression. AID 488862. inhibition, % (no concentration beside the values). cell-based PrP 5' UTR mRNA reporter, plate reader. 340,000 compounds, 0.35% hits; in the data active means inhibition above about 52%; further: 0 = median of the neutral control wells
PfHsp40 yeast: restores yeast growth despite PfHsp40 toxicity. S. cerevisiae expressing PfHsp40, growth rescue, ATP luminescence. growth rescue, % at 12.5 µM. 340,000 compounds, 0.68% hits. AID 504582; in the data active means growth rescue above about 28%, passing the limit was not always enough;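 further: yeast W303a lacking pdr1 and pdr3 grown in galactose medium; growth measured after three days at 30 °C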
RecA intein inh: inhibitors of M. tuberculosis RecA intein splicing. 290,000 compounds, 0.75% hits. cell-free RecA intein splicing, fluorescence. P9WHJ3. inhibition, % (test concentration not listed); in the data active means inhibition above about 30%;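 further: 0% = vehicle wells and 100% = reference inhibitor control wells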
Target sequence (P9WHJ3 whole entry, looked up): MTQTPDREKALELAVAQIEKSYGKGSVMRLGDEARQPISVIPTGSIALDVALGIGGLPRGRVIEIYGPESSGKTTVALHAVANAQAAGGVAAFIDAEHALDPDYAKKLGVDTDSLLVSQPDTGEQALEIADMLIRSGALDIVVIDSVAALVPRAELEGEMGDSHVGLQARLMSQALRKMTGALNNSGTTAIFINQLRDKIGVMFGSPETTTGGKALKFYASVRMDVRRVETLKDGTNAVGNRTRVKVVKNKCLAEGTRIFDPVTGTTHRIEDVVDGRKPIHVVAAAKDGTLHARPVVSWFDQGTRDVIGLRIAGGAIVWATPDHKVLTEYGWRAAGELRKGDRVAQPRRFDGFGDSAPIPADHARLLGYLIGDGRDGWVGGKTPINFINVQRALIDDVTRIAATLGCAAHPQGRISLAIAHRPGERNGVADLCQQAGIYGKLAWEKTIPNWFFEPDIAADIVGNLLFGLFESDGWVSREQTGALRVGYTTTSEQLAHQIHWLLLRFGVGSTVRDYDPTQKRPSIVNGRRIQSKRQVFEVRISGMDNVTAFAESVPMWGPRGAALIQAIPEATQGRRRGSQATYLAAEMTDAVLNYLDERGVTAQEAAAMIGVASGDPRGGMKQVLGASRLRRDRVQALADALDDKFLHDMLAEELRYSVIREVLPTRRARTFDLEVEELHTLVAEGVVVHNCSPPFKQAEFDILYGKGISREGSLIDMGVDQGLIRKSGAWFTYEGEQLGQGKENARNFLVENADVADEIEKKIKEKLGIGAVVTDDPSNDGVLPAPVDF
BJeLR viability: kills HRASV12-expressing BJeLR cells | inhibition, % (no concentration beside the values) | BJeLR (HRASV12) viability, CellTiter-Glo ATP luminescence, 48 h | 300,000 compounds, 0.17% hits; in the data active means inhibition above about 50%
PrPC confirm: confirmation of inhibitors of cell surface human prion protein; shares compounds with PrPC surface inh; cell surface PrPC level, TR-FRET; inhibition, % at 13.8 µM; 1,500 compounds, 65% hits; AID 743200; in the data active means inhibition above about 25%
LD9 cytotox: kills or reduces viability of LD9 cells in PrPc counter-screen. 1,500 compounds, 29% hits. AID 743201. shares compounds with PrPC surface inh. inhibition, % at 13.8 µM. LD9 cells cytotoxicity, luminescence viability; in the data active means inhibition above about 9.5%
Starred values were filed as active, the others as inactive; ? = inconclusive; . = no result given. A selection: hits, their analogues and other compounds. The true share with any hit is near 1.9%.

SMILES	SSB-PriA inh	PrPC surface inh	PrP 5UTR inh	PfHsp40 yeast	RecA intein inh	BJeLR viability	PrPC confirm	LD9 cytotox
C=CCOc1ccccc1/C=c1\sc2nc(-c3ccc(F)cc3)nn2c1=O	-5	.	.	.	.	.	.	.
CCOC(=O)Cc1csc(NC(=O)CN2CCC(c3nnc(C(C)C)o3)CC2)n1	-8	.	.	.	.	.	.	.
CO[C@H]([C@H](C)/C=C/N(C)C=O)[C@@H](C)C(O)CC[C@H](C)[C@H](O)[C@H](C)[C@H]1OC(=O)/C=C/C(C)=C/C[C@H](O)C[C@@H]2C=CC[C@@H](C[C@H](OC)[C@@]3(CO3)[C@@H](OC)C[C@@H](OC)[C@@H]1C)O2 (stereo partly specified)	.	26*	.	.	.	.	24	25*
Cc1ccccc1-n1cnnc1CN1CCN(C(=O)c2ccsc2)CC1	-27	.	.	.	.	.	.	.
Cc1sc2ncnc(SCC(=O)Nc3cccc(S(N)(=O)=O)c3)c2c1C	-3	28*	-6	0	.	.	44*	-8
CC1CCc2sc(C(=O)Nc3ccc(C(N)=O)cc3)cc2C1 (stereo unspecified)	-1	70*	-64	0	1	-2	44*	0
CCOC(=O)c1c(NC(C)=O)sc2c(OCCN(CC)CC)c(Br)ccc12	15	-7	2	0	-3	0	.	.
O=C(Nc1ccc(Br)c2ccccc12)c1ccc2ccccc2c1O	2	35*	-32	-2	3	0	64*	21*
Brc1ccc(-c2ccc(CNCc3ccccn3)o2)cc1	23	30*	-9	-1	1	1	49*	-3
O=C(Nc1ccc2scnc2c1)[C@@H]1CCCN1S(=O)(=O)c1cccs1	-5	.	.	.	.	.	.	.
CCOc1ccccc1C(=O)Nc1nc(CC(C)=O)ns1	-6	.	.	.	.	.	.	.
CN(C)C/C=C/C(O)(c1ccccc1)c1ccccc1	-9	-1	-15	-2	2	1	.	.
N#Cc1ccccc1OCCCN1CCC(Cc2ccccc2)CC1	-5	26*	-19	-1	2	26	4	10*
O=C(CSc1ncnc2ccccc12)Nc1ccc2c(c1)OCCO2	-15	40*	-51	1	5	-7	50*	-6
CCOC(=O)c1ccc(NC(=O)C2CCCN(S(=O)(=O)c3ccc(F)cc3)C2)cc1 (stereo unspecified)	8	30*	-15	0	2	4	18	2
CN1c2ccccc2C(C)(C)[C@]12C=Cc1cc(O)ccc1O2	19	9	-13	3	.	-3	.	.
COc1ccc(NC(=O)NNC(=O)COc2ccc3cc(Br)ccc3c2)cc1OC	-14	42*	-24	-1	1	-1	69*	-7
NS(=O)(=O)c1ccc(NC(=O)CN2CCc3ccccc3C2)cc1	-3	-2	-32	0	0	0	.	.
O=C(Cn1c(-c2cccnc2)nc2ccccc21)Nc1cccc(F)c1	4	.	.	.	.	.	.	.
COC(=O)/C(C(C)=O)=C(/C=C/C=C/N(C)C)N(C)C	-9	50*	-5	1	-4	1	7	4
CC(C)(C)C(C(Oc1ccc(Cl)cc1)n1cncn1)n1nnnc1C(c1cccc(Cl)c1)N1CCCCC1 (stereo unspecified)	.	.	.	.	10	3	.	.
Cn1cccc1/C=N\NC(=O)Cc1ccc(Br)c2ccccc12	.	31*	6	-1	0	7	35*	0
Nc1nc2ccc(Cl)cc2cc1C(=O)NCc1ccccc1Br	.	49*	.	.	.	.	81*	-2
O=C(NCCc1cccs1)c1cc(N2CCCC2)ncn1	-4	.	.	.	.	.	.	.
C=CCSc1nc(N)c(C#N)c(-c2ccccc2)c1C#N	-11	51*	2	0	2	1	10	-5
SMILES	SSB-PriA inh	PrPC surface inh	PrP 5UTR inh	PfHsp40 yeast	RecA intein inh	BJeLR viability	PrPC confirm	LD9 cytotox
Cc1ccc(S(=O)(=O)N2CCCC(C(=O)Nc3ccc(Cl)cc3)C2)cc1 (stereo unspecified)	-2	.	.	.	.	.	.	.
CC(C)C(=O)N1CCN(c2ccc(NC(=O)c3ccc([N+](=O)[O-])o3)cc2Cl)CC1	-12	36*	-74	3	.	.	11	98*
O=C(c1ncc(-c2ccc(F)cc2)o1)N1CCc2ccccc2C1	8	.	.	.	.	.	.	.
Cc1noc(CNC(=O)C2(c3ccc(Cl)cc3)CCCC2)n1	-11	.	.	.	.	.	.	.
CCOC(=O)c1c(NC(=O)CSc2cn(CCNC(=O)c3ccc4ccccc4c3)c3ccccc23)sc2c1CCC2	7	.	.	.	.	.	.	.
CCOc1nn(CC)cc1-c1nnc(SCC(=O)N2CCc3ccccc32)n1C	-1	.	.	.	.	.	.	.
COc1ccc(-c2ccc(SCC(=O)Nc3nccs3)nn2)cc1OC	-4	29*	24	0	1	-14	38*	-6
Cc1ccc(S(=O)(=O)N2CCC(S(=O)(=O)Cc3ccco3)CC2)s1	-11	.	.	.	.	.	.	.
CCCc1ccc(C(=O)NNc2cc(Cl)ccc2Cl)cc1	-5	25*	-4	14	6	-6	27*	5
CN(C(=O)COc1ccccc1C(=O)NCCOc1ccccc1)c1ccccc1	-15	80*	-28	0	3	18	83*	95*
COc1ccc(NC(=O)c2cccc(-c3ccc(O)cc3)c2)cn1	8	33*	-27	1	.	5	14	5
CC(=O)c1sc(C(C)(C)C)cc1NC(=O)c1ccccc1C(=O)O	6	36*	3	2	-3	-2	81*	-1
O=C(NCCn1ncc2c(=O)n(Cc3cccc([N+](=O)[O-])c3)cnc21)c1cccs1	-2	.	.	.	.	.	.	.
O=C(Nc1ccc(-c2ccc(N3CCCCCC3)nn2)cc1)c1ccc(F)cc1F	-8	.	.	.	.	.	.	.
CC1CCCN(c2ccc(C(=O)Nc3ccc4c(c3)OCO4)cc2[N+](=O)[O-])C1 (stereo unspecified)	10	31*	-13	5	8	-5	40*	9
CC(C)(C)C(=O)/C(=C/c1ccncc1)n1cncn1	-5	34*	-3	-1	2	22	1	44*
O=C1CCSCC(C(=O)NCc2ccc(OC(F)(F)F)cc2)N1 (stereo unspecified)	-4	.	.	.	.	.	.	.
COc1cccc(C(=O)NCCNc2ccc(Nc3ccccn3)nn2)c1OC	1	.	.	.	.	.	.	.
COc1ccc(C(=O)Nc2ccc(-c3cn4ccsc4n3)cc2)cc1S(=O)(=O)N1CCOCC1	-5	77*	0	1	0	-3	51*	-3
O=C(Nc1ccccc1)c1cc(C2CCCCN2S(=O)(=O)c2ccccc2)on1 (stereo unspecified)	.	29*	.	.	.	.	15	1
CO[C@H]([C@H](C)/C=C/N(C)C=O)[C@@H](C)C(=O)CC[C@H](C)[C@H](O)[C@H](C)[C@H]1OC(=O)/C=C/C(C)=C/C[C@H](O)C[C@@H]2C=CC[C@@H](C[C@H](OC)C(C)(O)[C@@H](OC)C[C@@H](OC)[C@@H]1C)O2 (stereo partly specified)	.	47*	.	.	.	.	42*	25*
CCOc1ncnc2ccccc12	-12	.	.	.	.	.	.	.
CC(C)Sc1nc(N)nc(-c2cccs2)c1C#N	-33	30*	-55	?	14	-2	41*	3
O=C(NCCCN1CCCC1=O)C(=O)Nc1ccc2c(c1)OCCO2	-34	.	.	.	.	.	.	.
CN1CCN(c2ccc(NC(=O)c3ccc([N+](=O)[O-])o3)cc2Cl)CC1	-1	12	4	-1	-6	-1	.	.

Screens deposited in PubChem BioAssay by several laboratories.
